According to the supplement of paper PMC13380429:

Experiments:
[1] = tested on: Vero E6 infected with SARS-CoV-2; assay: morphology score (similarity to uninfected cells); higher = more like uninfected cells; conditions: 24 h
[2] = tested on: Vero E6 infected with SARS-CoV-2; assay: SARS-CoV-2 infection rate relative to infected DMSO; higher = more infection, active = 60 or less; conditions: 24 h

| SMILES | morphology score [1] | SARS-CoV-2 infection rate [2] |
| --- | --- | --- |
| C[C@@H]1O[C@@H](OC[C@H]2O[C@@H](Oc3c(-c4ccc(O)c(O)c4)oc4cc(O)cc(O)c4c3=O)[C@H](O)[C@@H](O)[C@@H]2O)[C@H](O)[C@H](O)[C@H]1O [rutin] (10 µM) | -0.197 | 112% (inactive) |
| O=[N+]([O-])c1cn2c(n1)OC[C@@H](OCc1ccc(OC(F)(F)F)cc1)C2 [pretomanid] (10 µM) | 0.0902 | 112% (inactive) |
| O=C/C=C/c1ccccc1 [cinnamaldehyde] (10 µM) | -0.0291 | 104% (inactive) |
| Cc1cc(O)cc2c1O[C@](C)(CCC[C@H](C)CCC[C@H](C)CCCC(C)C)CC2 [D-delta-tocopherol] (10 µM) | -0.14 | 112% (inactive) |
| O=C(O)CNC(=O)c1nc(Cl)c2ccccc2c1O (10 µM) | 0.17 | 102% (inactive) |
| CC(=O)Nc1cccc(-n2c(=O)n(C3CC3)c(=O)c3c(Nc4ccc(I)cc4F)n(C)c(=O)c(C)c32)c1 [trametinib] (0.833333 µM) | 0.263 | 89% (inactive) |
| Oc1cc(O)cc(/C=C/c2ccc(O)c(O)c2)c1 [piceatannol] (10 µM) | -0.206 | 112% (inactive) |
| O=C(Nc1ccccc1Br)N[C@@H]1CCN(c2ccc(C(F)(F)F)cn2)C1 (10 µM) | 0.0714 | 94.5% (inactive) |
| Clc1cc(Cl)c(OCC#CI)cc1Cl [haloprogin] (10 µM) | 0.57 | 32% (active) |
| N#Cc1cc(NC(=O)C(=O)O)c(Cl)c(NC(=O)C(=O)O)c1 [lodoxamide] (10 µM) | -0.0976 | 110% (inactive) |
| Cc1ccccc1OCC(O)CO (centres undefined) [mephenesin] (10 µM) | 0.141 | 99.5% (inactive) |
| c1ccc(Cn2c(N3CCNCC3)nc3ccccc32)cc1 [lerisetron] (10 µM) | 0.0474 | 100% (inactive) |
| CC[C@]12CCCN3CCc4c(n(c5ccccc45)[C@@](O)(C(=O)OC)C1)[C@@H]32 [vincamine] (10 µM) | 0.0512 | 99% (inactive) |
| Cn1nnc2c(C(N)=O)ncn2c1=O [temozolomide] (10 µM) | -0.0949 | 114% (inactive) |
| CSCC[C@H](NC(=O)[C@H](CC(C)C)NC(=O)[C@@H](Cc1c[nH]c2ccccc12)NC(=O)[C@H](Cc1ccccc1)N(C)C(=O)[C@@H](Cc1c[nH]c2ccccc12)NC(=O)[C@@H](N)CCCNC(=N)N)C(N)=O [antagonist-g] (10 µM) | -0.124 | 114% (inactive) |
| CCOC(=O)NNc1nncc2ccccc12 [todralazine] (10 µM) | 0.0897 | 106% (inactive) |
| Cc1c2oc3c(C)ccc(C(=O)N[C@@H]4C(=O)N[C@H](C(C)C)C(=O)N5CCC[C@H]5C(=O)N(C)CC(=O)N(C)[C@@H](C(C)C)C(=O)O[C@@H]4C)c3nc-2c(C(=O)N[C@@H]2C(=O)N[C@H](C(C)C)C(=O)N3CCC[C@H]3C(=O)N(C)CC(=O)N(C)[C@@H](C(C)C)C(=O)O[C@@H]2C)c(N)c1=O [dactinomycin] (10 µM) | -0.16 | 109% (inactive) |
| O=C1c2c(O)cccc2Cc2cccc(O)c21 [anthralin] (10 µM) | -0.0665 | 94% (inactive) |
| O=C(NCCCNc1nc(Nc2cccc(NC(=O)N3CCCC3)c2)ncc1I)c1cccs1 (0.833333 µM) | 0.0981 | 118% (inactive) |
| CC(C)(OCc1nn(Cc2ccccc2)c2ccccc12)C(=O)O [bindarit] (10 µM) | 0.132 | 112% (inactive) |
| Fc1ccc(CNc2ncnc3ccc(F)cc23)cc1 [spautin-1] (10 µM) | -0.0451 | 117% (inactive) |
| CC(C)(Oc1ccc(CCNC(=O)c2ccc(Cl)cc2)cc1)C(=O)O [bezafibrate] (10 µM) | 0.0236 | 104% (inactive) |
| Cc1ccc(C(=O)N(CCCN)[C@@H](c2nc3cc(Cl)ccc3c(=O)n2Cc2ccccc2)C(C)C)cc1 [ispinesib] (0.833333 µM) | -0.37 | 110% (inactive) |
| CCCC[N+]1(C)[C@@H]2C[C@@H](OC(=O)[C@H](CO)c3ccccc3)C[C@H]1[C@@H]1O[C@@H]12 (some centres undefined) [butylscopolamine-bromide] (10 µM) | 0.191 | 102% (inactive) |
| CCOc1ccc(C[C@H]2NC(=O)CCSSC[C@@H](C(=O)N3CCC[C@H]3C(=O)N[C@@H](CCCN)C(=O)NCC(N)=O)NC(=O)[C@H](CC(N)=O)NC(=O)[C@H]([C@@H](C)O)NC(=O)[C@H]([C@@H](C)CC)NC2=O)cc1 [atosiban] (10 µM) | 0.175 | 91% (inactive) |
| CON(C)C(=O)N1N=C(c2cc(F)ccc2F)S[C@@]1(CCCN)c1ccccc1 [filanesib] (0.833333 µM) | -0.306 | 99% (inactive) |
| C[C@H](NC[C@H](O)CP(=O)(O)Cc1ccccc1)c1ccc(Cl)c(Cl)c1 (10 µM) | 0.127 | 106% (inactive) |
